Data taken from PubChem BioAssay (NCATS).
Results filed as inconclusive are left out. Activity calls are given as the source filed them. The call rests on the fitted dose curve; in most records, active means well fitted curve in the direction sought with a large enough effect; inconclusive means small, poorly fitted or top-dose-only effect, or another doubt; inactive means no such curve, though single readings can be large; an effect the other way counts as inactive or inconclusive.

Tests used:
[1] = Quantitative High-Throughput drug screen in 47 multiple myeloma cell lines against the NCATS MIPE library collection: JIM3_ECACC cell viability assay (AID 1918963; further: nearly all actives have a fitted effect of over 35% in size; further: potency means the concentration at half of the fitted maximal effect)
Summary of the method: (§1)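 Myeloma cell lines, 500 cells per well, exposed to MIPE 4.0 library compounds for 48 h at 37C, 5% CO2. Viability from ATP by CellTiter-Glo luminescence; normalised to DMSO (100%) and media-only (0%) wells.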

[2] = Quantitative High-Throughput drug screen in 47 multiple myeloma cell lines against the NCATS MIPE library collection: JJN3_DSMZ cell viability assay (AID 1918966; further: nearly all actives have a fitted effect of over 50% in size; further: potency means the concentration at half of the fitted maximal effect)
Summary of the method: (§2)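 Myeloma cells (500 per well) were exposed to MIPE 4.0 compounds by pin transfer and incubated 48 hours at 37C, 5% CO2. Viability was read as ATP by CellTiter-Glo luminescence, normalised to DMSO (100%) and media-only (0%) wells.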

[3] = Quantitative High-Throughput drug screen in 47 multiple myeloma cell lines against the NCATS MIPE library collection: H1112_PLB cell viability assay (AID 1918967; further: nearly all actives have a fitted effect of over 30% in size; further: potency means the concentration at half of the fitted maximal effect)
Summary of the method: as §2

[4] = Quantitative High-Throughput drug screen in 47 multiple myeloma cell lines against the NCATS MIPE library collection: KMS12BM_JCRB cell viability assay (AID 1918971); further: nearly all actives have a fitted effect of over 35% in size; further: potency means the concentration at half of the fitted maximal effect
Summary of the method: (§3)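 Approved and investigational drugs from MIPE 4.0 were added by pin tool to 500 cells per well. After 48 hours at 37C, ATP-based CellTiter-Glo luminescence indicated remaining viability.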

[5] = Quantitative High-Throughput drug screen in 47 multiple myeloma cell lines against the NCATS MIPE library collection: MM1S_ATCC cell viability assay (AID 1918980); further: nearly all actives have a fitted effect of over 45% in size; further: potency means the concentration at half of the fitted maximal effect
Summary of the method: (§4)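 500 cells/well per myeloma line exposed to pinned MIPE 4.0 compounds for 48 h at 37 °C, 5% CO2. Viability read as ATP by CellTiter-Glo luminescence, normalised to DMSO-only (100%) and media-only (0%) wells.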

[6] = Quantitative High-Throughput drug screen in 47 multiple myeloma cell lines against the NCATS MIPE library collection: INA6_PLB cell viability assay (AID 1918965; further: nearly all actives have a fitted effect of over 55% in size; further: potency means the concentration at half of the fitted maximal effect)
Summary of the method: as §1

[7] = Quantitative High-Throughput drug screen in 47 multiple myeloma cell lines against the NCATS MIPE library collection: KMS27_JCRB cell viability assay (AID 1918970); further: nearly all actives have a fitted effect of over 30% in size; further: potency means the concentration at half of the fitted maximal effect
Summary of the method: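 Each line is seeded at 500 cells per well and treated with library compounds for 48 hours under 37 °C, 5% CO2. CellTiter-Glo is then added for 5 min at room temperature before median relative luminescence is recorded.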

[8] = Quantitative High-Throughput drug screen in 47 multiple myeloma cell lines against the NCATS MIPE library collection: KMS12PE_JCRB cell viability assay (AID 1918972); further: nearly all actives have a fitted effect of over 30% in size; further: potency means the concentration at half of the fitted maximal effect
Summary of the method: as §1

[9] = Quantitative High-Throughput drug screen in 47 multiple myeloma cell lines against the NCATS MIPE library collection: KMS26_JCRB cell viability assay (AID 1918975); further: nearly all actives have a fitted effect of over 45% in size; further: potency means the concentration at half of the fitted maximal effect
Summary of the method: as §3

[10] = Quantitative High-Throughput drug screen in 47 multiple myeloma cell lines against the NCATS MIPE library collection: KHM11_PLB cell viability assay (AID 1918962); further: nearly all actives have a fitted effect of over 35% in size; further: potency means the concentration at half of the fitted maximal effect
Summary of the method: as §1

[11] = Quantitative High-Throughput drug screen in 47 multiple myeloma cell lines against the NCATS MIPE library collection: JIM1_ECACC cell viability assay (AID 1918964; further: potency means the concentration at half of the fitted maximal effect)
Summary of the method: as §2

[12] = Quantitative High-Throughput drug screen in 47 multiple myeloma cell lines against the NCATS MIPE library collection: Karpas25_ECACC cell viability assay (AID 1918968; further: nearly all actives have a fitted effect of over 35% in size; further: potency means the concentration at half of the fitted maximal effect)
Summary of the method: as §2

[13] = Quantitative High-Throughput drug screen in 47 multiple myeloma cell lines against the NCATS MIPE library collection: MMM1_PLB cell viability assay (AID 1918976)
Summary of the method: as §4

[14] = Quantitative High-Throughput drug screen in 47 multiple myeloma cell lines against the NCATS MIPE library collection: MOLP8_DSMZ cell viability assay (AID 1918977); further: nearly all actives have a fitted effect of over 45% in size; further: potency means the concentration at half of the fitted maximal effect
Summary of the method: as §4

[15] = Quantitative High-Throughput drug screen in 47 multiple myeloma cell lines against the NCATS MIPE library collection: NCIH929_DSMZ cell viability assay (AID 1918978); further: nearly all actives have a fitted effect of over 35% in size; further: potency means the concentration at half of the fitted maximal effect
Summary of the method: as §4

[16] = Quantitative High-Throughput drug screen in 47 multiple myeloma cell lines against the NCATS MIPE library collection: MM1R_ATCC cell viability assay (AID 1918981); further: nearly all actives have a fitted effect of over 35% in size; further: potency means the concentration at half of the fitted maximal effect
Summary of the method: as §4

[17] = Quantitative High-Throughput drug screen in 47 multiple myeloma cell lines against the NCATS MIPE library collection: Karpas417_ECACC cell viability assay (AID 1918961); conditions: Karpas417 myeloma viability, CellTiter-Glo ATP luminescence, 48 h; viability (% of DMSO): at 45.8 µM (top of the series)
Summary of the method: as §1

[18] = Quantitative High-Throughput drug screen in 47 multiple myeloma cell lines against the NCATS MIPE library collection: KMS20_JCRB cell viability assay (AID 1918973); further: potency means the concentration at half of the fitted maximal effect; nearly all actives have a fitted effect of over 45% in size
Summary of the method: as §2

[19] = Quantitative High-Throughput drug screen in 47 multiple myeloma cell lines against the NCATS MIPE library collection: OCIMY1_PLB cell viability assay (AID 1918979); further: nearly all actives have a fitted effect of over 35% in size
Summary of the method: as §4

Measured: Potency

CC(C)Cn1cnc2c(N)nc3ccccc3c21
active: [2] 18.7 µM | [4] 14.8 µM | [5] 4.69 µM
inactive: [1] | [3]

CS(=O)(=O)c1ccc([C@@H](O)[C@@H](CO)NC(=O)C(Cl)Cl)cc1
inactive: [3] | [7] | [4] | [9]
active: [1] 9.35 µM | [6] 11.8 µM | [8] 2.35 µM | [5] 7.43 µM

CN(C)c1ccc(C(=C2C=CC(=[N+](C)C)C=C2)c2ccc(N(C)C)cc2)cc1
active: [10] 0.0166 µM | [11] 0.105 µM | [6] 0.0093 µM | [2] 0.0187 µM | [3] 0.0372 µM | [12] 0.0118 µM | [4] 0.0662 µM | [8] 0.0093 µM | [9] 0.166 µM | [13] 0.132 µM | [14] 0.0526 µM | [15] 0.0264 µM | [5] 0.105 µM | [16] 0.132 µM

O=C(O)c1ccc(-n2nc(-c3ccccc3O)nc2-c2ccccc2O)cc1
inactive: [17]
active: [1] 18.7 µM | [11] 18.7 µM | [6] 18.7 µM | [12] 16.6 µM | [7] 18.7 µM | [4] 20.9 µM

CCCCOc1ccc(CC(=O)NO)cc1
active: [12] 6.62 µM | [7] 33.2 µM | [4] 20.9 µM | [8] 23.5 µM | [18] 16.6 µM | [9] 10.5 µM | [13] 13.2 µM | [5] 2.64 µM | [16] 8.33 µM

CO[C@@H]1[C@@H](OC(N)=O)[C@@H](O)[C@H](Oc2ccc3c(O)c(NC(=O)c4ccc(O)c(CC=C(C)C)c4)c(=O)oc3c2C)OC1(C)C
inactive: [3]
active: [10] 2.64 µM | [1] 5.26 µM | [12] 5.9 µM | [4] 2.96 µM | [9] 9.35 µM | [16] 8.33 µM

O=C(O)CSCC(=O)NC1CCSC1=O (stereo unspecified)
not listed: [6] | [11] | [12] | [13] | [16] | [17] | [18]
inactive: all other assays above

NC(N)=NC(N)=NCCc1ccccc1
active: [10] 16.6 µM | [1] 4.69 µM | [6] 20.9 µM | [12] 5.26 µM | [4] 10.5 µM | [13] 5.26 µM | [5] 2.96 µM

COc1cccc(N(C)C(=S)Oc2ccc3c(c2)CCCC3)n1
inactive: [1] | [3] | [4] | [9] | [14] | [15] | [19]
active: [6] 16.6 µM | [5] 18.7 µM

O=c1oc2c(O)c(O)cc3c(=O)oc4c(O)c(O)cc1c4c23
inactive: [1] | [6] | [12] | [7] | [8] | [15] | [16]

CC[C@H](NC(C)C)[C@H](O)c1ccc(O)c2[nH]c(=O)ccc12
active: [4] 0.0235 µM | [5] 0.235 µM
inactive: [1] | [11] | [3] | [7] | [8] | [9] | [15] | [19]

Cc1cccc(N(C)C(=S)Oc2ccc3ccccc3c2)c1
inactive: [10] | [1] | [6] | [2] | [4] | [9] | [15] | [19] | [16]

O=C(NCC1CN(c2ccc(N3CCOCC3=O)cc2)C(=O)O1)c1ccc(Cl)s1 (stereo unspecified)
inactive: [1] | [3] | [4] | [9] | [14] | [15] | [19]
